High-throughput results: PubChem BioAssay, Center for Chemical Genomics, University of Michigan
Dicer inh – blocks human Dicer maturation of pre-miR-21. cat-ELCCA pre-miR-21 Dicer processing, chemiluminescence; stronger effect = higher value. z-score at 25 µM. 47,000 compounds, 6% hits. AID 1347074; in the data active = z-score above about 3, passing the limit was not always enough;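 note: higher signal means more uncleaved substrate so more Dicer inhibition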
Large screens that a line does not name were inactive. Only a selection was taken, and hits are over-represented in it overall.

COC(=O)c1cccn1-c1ccccc1[N+](=O)[O-]	none
CCOC(=O)c1sc(NC(=O)C2CCCC2)c(C(=O)OCC)c1C	none
NNC(=S)Nc1ccccc1Cl	none
COC(=O)c1ccc(S(=O)(=O)NCc2ccc3c(c2)OCO3)n1C	none
Cc1cc(N)n2ncc(-c3ccccc3)c2n1	none
O=C(NNC(=O)c1cnn(-c2ccccc2)n1)c1ccc(Cl)c(Cl)c1	none
CCC(C)C(C(=O)O)N1C(=O)NC2NC(=O)NC21 (stereo unspecified)	none
CC(C)CC(=O)N1c2ccccc2NC2=C(C(=O)CC(C)(C)C2)C1c1cccs1 (stereo unspecified)	none
CCOC(=O)c1c(NC(=O)CCC(=O)OC)sc2c1CCC2	none
Cn1c(C(=O)N/N=C/c2cccs2)cnc1SCc1ccc(Cl)cc1	none
CC(O)CN1C(=O)c2cccc3cccc(c23)C1=O (stereo unspecified)	Dicer inh 3.2
Cn1c(=O)c2cc3ccccc3nc2c2c(=O)n(-c3ccccc3)c(=O)n(-c3ccccc3)c21	none
O=C(COc1ccccc1Br)c1ccc(O)cc1O	Dicer inh 3.16
COc1ccc(-c2cc(=O)c3ccc(O)cc3o2)cc1	none
Cn1cnc([N+](=O)[O-])c1Sc1n[nH]c(=O)n1-c1ccccc1C(F)(F)F	none
Cc1ccc2nc3c(nc2c1C)C(O)=C3O	Dicer inh 4.23
CN(C)NC(=S)Nc1cccc(Cl)c1Cl	none
C/C(N)=N/C(=S)Nc1ccc(Cl)cc1	none
CCOC(=O)N1CCC(NC(=O)c2cc(C)cc(C)c2)CC1	none
O=C1c2oc3ccccc3c(=O)c2C(c2ccc(O)cc2)N1c1ccccn1 (stereo unspecified)	Dicer inh 5.1
CN(NC(=O)c1c(Cl)cccc1Cl)C(=S)NC(C)(C)C	none
CC(C)(C)NC(=S)N/N=C/c1ccccc1O	none
CCOc1ccc(C2C(C(=O)c3cc4ccccc4o3)=C(O)C(=O)N2CCN(C)C)cc1 (stereo unspecified)	none
CCCCNS(=O)(=O)c1cccc2c(N)cccc12	none
COc1ccc(C2Oc3ccccc3C3CC(c4ccccc4O)=NN32)cc1 (stereo unspecified)	none
COc1ccc(Cl)cc1NC(=O)c1cnn2c1NC(c1ccco1)CC2C(F)(F)F (stereo unspecified)	Dicer inh 3
O=C(Nc1ccc(F)cc1)N1CCN(c2ccccc2F)CC1	none
Nc1n[nH]c(=O)c2cc(-c3ccc(Cl)cc3)[nH]c(=O)c12	none
Oc1ccc(Nc2nc(-c3ccccc3)nc3ccccc23)cc1	none
CCCCSC1=C(C#N)C(=O)NC(c2ccc(OC)cc2)S1 (stereo unspecified)	none
Cc1ccc(-c2ccc(C)cc2[N+](=O)[O-])c([N+](=O)[O-])c1	none
Cc1oc(-c2ccccc2)cc1C(=O)/C=C/N(C)C	none
CC(=O)Oc1ccc2oc(C)c(C(=O)O)c2c1	none
O=C(CCc1ccc(O)cc1)NNC(=S)Nc1ccc(F)cc1	none
CC1SC(c2ccc(C(F)(F)F)cc2)N(c2ccc(C(F)(F)F)cc2)C1=O (stereo unspecified)	none
O=C1OC(/C=C/c2ccccc2)=NC/1=C/c1cccc2ccccc12	Dicer inh 3.5
O=C(O)C1C2C=CC(C2)C1C(=O)N1CCc2ccccc21 (stereo unspecified)	none
O=C(O)CCCCCN1C(=O)c2cccc3cccc(c23)C1=O	none
CCCCCCCSc1nnc(-c2ccccc2N)c(=O)[nH]1	none
CC1(C)CSC(=NC2CCCCC2)N1	Dicer inh 3.2
Cc1ccc(NC(=O)CCS(=O)(=O)Cc2ccccc2)c(Br)c1	Dicer inh 4.53
CCCCSC1=C(C#N)C(=O)NC(c2ccccc2O)S1 (stereo unspecified)	none
Cc1onc(-c2ccccc2)c1-c1csc(N/N=C/c2ccccc2)n1	Dicer inh 4
COc1cc(N2C(=O)CSC2c2ccccc2)c(OC)cc1Cl (stereo unspecified)	none
COc1ccc(O)c(C2=NN3C(C2)c2cccc(OC)c2OC3c2cccc(O)c2)c1 (stereo unspecified)	Dicer inh 5.07
Clc1ccc(CN2CCN(Cc3ccco3)CC2)cc1	none
Cc1cccc(N2C(=O)CSC2=S)c1	none
CC(C)C1Oc2ccc(Cl)cc2C2CC(c3ccccc3O)=NN21 (stereo unspecified)	none
COc1cccc(C2Nc3ccccc3NC3=C2C(=O)CC(c2cccs2)C3)c1 (stereo unspecified)	Dicer inh 3.38
CC(C)C(NC(=O)OCC1c2ccccc2-c2ccccc21)C(=O)O (stereo unspecified)	none
CCOC(=O)c1sc(NC(=O)C2CCCO2)c(C(=O)OCC)c1C (stereo unspecified)	none
Fc1ccc(-c2cc3ncc4c(n3n2)-c2ccccc2OC4)cc1	none
Cn1cc(Br)c(C(=O)Nc2nc3ccc4ccccc4c3s2)n1	none
CCC12CN3CC(CC)(CN(C1)C3c1ccccc1F)C2=O (stereo unspecified)	none
CC(=NCCc1ccc(Cl)cc1)c1ccccc1O	Dicer inh 5.2
N#C/C(=C\NCc1cc(C(F)(F)F)cc(C(F)(F)F)c1)S(=O)(=O)c1ccc(Cl)c(Cl)c1	none
Cc1cccc(S(=O)(=O)Nc2cccc(-c3cn4ccc(C)cc4n3)c2)c1	none
CCSCCOC(=O)C1=C(C)NC2=C(C(=O)CCC2)C1c1ccc(-c2ccccc2)cc1 (stereo unspecified)	none
COc1cccc(C2Sc3ccccc3NC3=C2C(=O)c2ccccc23)c1 (stereo unspecified)	none
O=C1CC(c2cccc3ccccc23)Sc2nc(-c3ccccc3)nn21 (stereo unspecified)	Dicer inh 4.37
CC1=C(C(=O)OCC2CCCO2)C(c2coc3ccc(Cl)cc3c2=O)C2=C(CC(C)(C)CC2=O)N1 (stereo unspecified)	Dicer inh 3.2
Clc1ccccc1CSc1nnc2sc3ccccc3n12	none
CCOC(=O)c1cnc(SCc2ccc(C)cc2)nc1C(F)(F)F	none
CC1=C(C(=O)OCCOC(C)C)C(c2ccc(N(C)C)cc2)C2=C(CCCC2=O)N1 (stereo unspecified)	none
Nc1ccc(Oc2ccc3nc(-c4ccc(N)cc4)[nH]c3c2)cc1	none
CCOc1ccc(C2C(C(=O)c3cc4ccccc4o3)=C(O)C(=O)N2CCN(C)C)cc1OC (stereo unspecified)	none
C=CCNC(=O)CSc1nc(-c2ccco2)cc(C(F)(F)F)n1	none
O=C(C1CC1)N1CCc2ccccc21	Dicer inh 3.31
O=c1c2ccccc2c2n[nH]c(O)c3ccc(=NC4CCCCC4)c1c32	none
O=C(Nc1ccc(OC(=O)N2CCOCC2)cc1)N1CCOCC1	none
O=C(Nc1ccc(N2C(=O)c3cccnc3C2=O)cc1)c1cccs1	none
Cc1cccc(C(=O)Nc2sc3c(c2C(=O)NC(C)(C)C)CCC3)c1	none
CCCCNC(=O)Oc1ccc(-c2csnn2)cc1	none
Cc1ccc2nc(C)cc(NCCO)c2c1	none
CCOC(=O)c1c(N)n(-c2ccc(C)cc2)c2nc3ccccc3nc12	none
CC1=C(C(=O)OCC2CCCO2)C(c2ccccc2C)C2=C(CC(C)(C)CC2=O)N1 (stereo unspecified)	none
FC(F)(F)c1ccc(-c2nc(=S)[nH][nH]2)cc1	none
COC(=O)C1=C(C)N=c2s/c(=C/c3ccc(Cl)cc3)c(=O)n2C1c1ccc(OC)cc1 (stereo unspecified)	Dicer inh 4.6
CSc1nc(-c2cccs2)c(C#N)c(=O)n1C	none
C=CCSC1=C(C#N)C(c2cccc3ccccc23)CC(=O)N1 (stereo unspecified)	none
CCOC(=O)CSc1nc(-c2ccccc2)cn1-c1ccccc1	none
CCCNC(=O)c1nn2c(C(F)(F)F)cc(-c3cccs3)nc2c1Cl	none
Nc1ccc(O)c2c1C(=O)c1c(N)ccc(O)c1C2=O	Dicer inh 3.23
N#Cc1c(Br)cnn1Cc1cccc(Cl)c1	none
Cc1[nH]c2ccccc2c1C(=O)CSc1nnc(-c2ccco2)n1C	none
O=C1ON(c2ccccc2)C(=O)/C1=C/c1ccccc1	none
CCOC(=O)NC(=O)c1cn(C(C)C)c(=O)n(Cc2ccccc2)c1=O	none
COc1ccc(C(C)=O)c(OCc2ccccc2)c1	none
O=C(c1nn2c(c1Br)NC(c1ccccc1)CC2C(F)(F)F)N1CCOCC1 (stereo unspecified)	Dicer inh 5.2
COc1cc2c(cc1OC)C(c1cccc(C)c1)N(C(=O)c1sc3ccccc3c1Cl)CC2 (stereo unspecified)	none
C1=Cn2nc(/C=C/c3c[nH]c4ccccc34)nc2-c2ccccc2O1	Dicer inh 4.2
COc1cc(C(=O)NS(=O)(=O)c2ccccc2C)ccc1Cc1cn(C)c2ccc(NC(=O)OC3CCCC3)cc12	Dicer inh 4.3
C/C(=N\NS(=O)(=O)c1ccc(C)cc1)c1ccc(OC(=O)c2ccc(Br)o2)cc1	none
